Rows were chosen to be rich in hits. Some 3.6% of all compounds tested hit in one or more screens of this group.
FUS yeast rescue: FUS proteinopathy suppression in yeast; hit rate 0.24% among 390,000; Potency, µM (doses to about 76.6 µM), most hits filed as activators; S. cerevisiae FUS-expressing, growth rescue, OD600, 24 h; note: nearly all actives have a fitted effect of over 55% in size
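Steps: raffinose overnight preculture; dilution to OD 0.005 in 2% galactose minimal medium; compound addition (concentration series); 24hr at 30C, 99% humidity; absorbance read at 600 nm.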
aSyn rescue: rescues yeast growth from alpha-synuclein toxicity | Yeast expressing alpha-synuclein, growth rescue, BacTiter-Glo, 24 h | Potency, µM (series often up to 46.1 µM), usual class: activators | hit rate 0.14% among 370,000; note: nearly all actives have a fitted effect of over 65% in size
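Readout is rescue of growth in alpha-synuclein-expressing yeast, so inhibitors of toxicity appear as activators. Growth after 24 hr at 30 deg C in galactose medium is quantified by luminescence.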
TDP43 rescue: rescues yeast growth from TDP-43 toxicity; TDP-43 expressing yeast growth rescue, BacTiter-Glo, 24 h; Potency, µM (doses to about 46.1 µM), usual class: activators; hit rate 1.8% among 410,000; AID 652104; note: nearly all actives have a fitted effect of over 50% in size
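Growth rescue of TDP-43-toxic yeast measured as ATP luminescence (BacTiter-Glo). Cells grown to mid-log in raffinose, induced in galactose at OD600=0.02, exposed to compound 24 hr at 30 deg C.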
MmCpn inh: M. maripaludis TRiC chaperonin inhibition | purified Mm-Cpn ATPase, ADP Transcreener TR-FRET | Potency, µM (highest dose often 76.9 µM), most hits filed as inhibitors | hit rate 0.031% among 330,000 | AID 504842; note: nearly all actives have a fitted effect of over 80% in size
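Purified archaeal Mm-CPN (25nM final) preincubated 10 min at 37degC with compound, then 10uM ATP for 30 min at 37degC; ADP measured by HTRF Transcreener TR-FRET; buffer 30 mM TRIS pH 7.4, 100mM KCl, 5mM MgCl2, 1mM DTT.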
ClpP mod: qHTS Assay for Activators of ClpP; ATP-dependent Clp protease proteolytic subunit (Bacillus subtilis (strain 168)), P80244; purified B. subtilis ClpP, FRET peptide cleavage, 20 min; Potency, µM (titrated, usually from 57.5 µM); hit rate 1.9% among 340,000; active = well fitted falling curve with a large enough effect; inconclusive = small, poorly fitted or top-dose-only effect; inactive = no such curve, though single readings can be large or run the other way; note: the source files actives as falling curves though it sought activators and does not explain the sign; nearly all actives have a fitted effect of over 65% in size
Target sequence (P80244 whole entry, looked up): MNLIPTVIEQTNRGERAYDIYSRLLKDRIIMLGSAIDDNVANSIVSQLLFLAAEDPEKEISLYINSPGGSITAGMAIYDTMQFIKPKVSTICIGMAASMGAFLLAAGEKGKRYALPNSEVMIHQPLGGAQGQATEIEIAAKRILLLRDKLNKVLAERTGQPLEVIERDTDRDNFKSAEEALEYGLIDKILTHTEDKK
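Purified B. subtilis ClpP, 10 microg/mL final in Tris/HCl pH8 with KCl, BSA, glycerol and Tween-20, cleaved an Abz/nitrotyrosine-quenched decapeptide. Fluorescence (ex 320, em 430) was read at 0 and 20 min at room temperature. Delta was normalized to 5.8 microM ADEP and DMSO/no-enzyme controls.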
Abeta rescue: restores growth of yeast expressing A-beta42 peptide; hit rate 0.063% among 410,000; yeast expressing A-beta42, growth rescue, OD600, 48 h; response scale: 0% DMSO, 100% iron-clioquinol control; AID 1347071; Potency, µM (series often up to 46.1 µM), hits mostly activators; note: nearly all actives have a fitted effect of over 55% in size
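Yeast growth medium received pinned compounds, then yeast cells expressing toxic A-beta were added; plates incubated at 30 C for 48 hr. Growth read as absorbance at 600 nm, normalized to DMSO and equimolar FeCl3 plus clioquinol controls.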
Of the large screens only hits and unclear results are named; the others gave an inactive call. Unless noted, calls come from the whole dose curve; as a rule, active = well fitted curve in the direction sought with a large enough effect; inconclusive = small, poorly fitted or top-dose-only effect, or another doubt; inactive = no such curve, though single readings can be large; an effect the other way counts as inactive or inconclusive.

Cc1ccc(C2=C(c3ccc([N+](=O)[O-])cc3)C(=O)OC2)cc1C	TDP43 rescue 13µM, MmCpn inh inconclusive
CCCCNc1c(-c2cccc(-c3cc(C(C)=O)cs3)c2)nc2ccc(C)cn12	TDP43 rescue 11.2µM
CCOC(=O)CSc1nc2ccccc2n1CC(=O)NC(C)(C)C	none
CC1CN(C(=O)CCC(=O)Nc2cc(F)ccc2F)c2ccccc2S1 (stereo not drawn)	TDP43 rescue 11µM (no result: aSyn rescue, MmCpn inh)
Cc1ccc(CNC(=O)Cn2c(=O)cc(-c3ccccc3)c3c(C)nn(C)c32)cc1	TDP43 rescue 22µM (no result: aSyn rescue, MmCpn inh)
CCOC(=O)c1c(C)[nH]c(C)c1C(=O)CSc1nc2ccccc2c(=O)n1-c1ccc(F)cc1	FUS yeast rescue inconclusive (no result: ClpP mod)
COc1ccc(NC(=O)C2CCN(c3cc(C)nc4c(-c5ccc(Cl)cc5)c(C)nn34)CC2)cc1	ClpP mod inconclusive (no result: aSyn rescue, MmCpn inh)
Clc1ccc2oc(-c3ccccc3)nc2c1	none
CCn1c(-c2ccccc2)c[nH]c1=S	ClpP mod inconclusive
O=C(N/N=C/c1c(O)ccc2ccccc12)C(=O)N1CCCC1	aSyn rescue 22.4µM, Abeta rescue inconclusive (no result: MmCpn inh)
Fc1ccc(NC(=S)NN=Cc2ccccc2Cl)cc1	Abeta rescue inconclusive (no result: MmCpn inh, ClpP mod)
COc1ccc(C(=O)N2CCN(c3ccc(N4CCOCC4)nn3)CC2)cc1OC	ClpP mod 25µM
COc1ccc(S(=O)(=O)N2CCCCC2)cc1NC(=O)c1ccco1	ClpP mod 15.8µM
CC(=O)Nc1ccc(Nc2cc(C)nc3c(-c4ccc(Cl)cc4)cnn23)cc1	TDP43 rescue 3.2µM, ClpP mod inconclusive (no result: FUS yeast rescue)
Cc1ccc(CNC(=O)CCc2c(C)nc3c4c(C)cc(C)nc4nn3c2C)cc1	none (no result: aSyn rescue, MmCpn inh)
CCN(CC)S(=O)(=O)c1ccc(C)c(NC(=S)NNC(=O)C2CC2)c1	ClpP mod 25µM (no result: FUS yeast rescue)
COc1ccccc1C(=O)N(c1ccc(C)cc1)S(=O)(=O)c1ccc(Cl)cc1	none (no result: aSyn rescue, MmCpn inh)
Nc1nc(Nc2ccccc2Br)nc(C(F)(F)F)n1	TDP43 rescue 17.8µM
O=C(NCc1cccc(Cl)c1)c1ccc2c(c1)OCCO2	TDP43 rescue 10µM
COC(=O)c1ccc(NC(=O)c2cccnc2)cc1	aSyn rescue inconclusive
CCc1ccc2c(c1)NC(c1cccnc1)=NC(c1ccc(C(C)(C)C)cc1)=N2	FUS yeast rescue inconclusive (no result: aSyn rescue, MmCpn inh)
Cc1nnc(SCc2c(Cl)cccc2Cl)s1	TDP43 rescue 15.8µM
Cc1ccccc1CNC(=O)c1cc2ccccc2o1	TDP43 rescue inconclusive (no result: MmCpn inh)
Cc1cccc2c(=O)c(-c3ccc4c(c3)OCO4)c(NC(=O)c3ccco3)oc12	TDP43 rescue 16µM
O=C(Nc1ccc(OCc2ccccc2Cl)cc1)c1cccnc1	TDP43 rescue 16µM
COc1ccc2nc(NC(=O)c3cccc(N4C(=O)CCC4=O)c3)sc2c1	none
COC(=O)c1ccc(NC(=O)c2nc(S(=O)(=O)Cc3ccccc3F)ncc2Cl)cc1	aSyn rescue inconclusive (no result: FUS yeast rescue, TDP43 rescue, MmCpn inh, Abeta rescue)
Cc1ccc(NC(=O)CC2Oc3ccccc3NC2=O)cc1C (stereo not drawn)	none (no result: aSyn rescue, MmCpn inh)
Cc1ccc(CN2C(=O)C3(c4ccccc42)N(c2cccc(F)c2)C(=O)CS3(=O)=O)cc1 (stereo not drawn)	none (no result: MmCpn inh)
Cc1ccc(/C=C/C(=O)c2ccc(O)cc2)cc1	FUS yeast rescue inconclusive (no result: ClpP mod)
Cc1ccc(S(=O)(=O)Nc2ccccc2C(N)=O)cc1	none (no result: MmCpn inh)
Cc1c(C(=O)OCCOc2ccccc2)[nH]c2c1C(=O)CC(c1ccccc1Cl)C2 (stereo not drawn)	none (no result: aSyn rescue, MmCpn inh)
CCOC(=O)c1cc(C(C)=O)n2ccccc12	none
CCCNC(=O)Cc1c(O)c2ccccc2[nH]c1=O	MmCpn inh inconclusive, ClpP mod inconclusive
Cc1cc(C)cc(N=c2c([N+](=O)[O-])nn(-c3ccc(Cl)cc3)n2O)c1	TDP43 rescue inconclusive (no result: ClpP mod)
O=C(CSc1n[nH]c(-c2ccccc2Cl)n1)NCCc1ccccc1	none (no result: aSyn rescue, MmCpn inh)

Screening data from PubChem BioAssay.
